In PubChem BioAssay AID1159580 (chemical genetic matrix, 2015):
Among all 5,500 compounds or so, about 2,000 (36%) were called active. Another 18% or so got no clear call; they are omitted. Rule as the data show it: active = normalized growth mostly below about 0.91 (no sharp cut-off); inconclusive = no clear call, values can overlap the other calls; inactive = mostly above about 0.92. The list shows a part of the results.

Experiment: chemical genetic growth profiling, strain panel (AID 1159580);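 also: tested at 20 µM; growth read once vehicle control cultures reached saturation at 30 °C; 1 = growth at the plate median or of vehicle wells; lower values mean less growth of the strain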
Details: growth OD
[1] = S. cerevisiae deletion strains, locus YDR150W, strain NUM1, stronger effect = lower value
[2] = S. cerevisiae deletion strains, locus YGR078C, strain PAC10, stronger effect = lower value
[3] = S. cerevisiae deletion strains, locus YDL101C, strain DUN1, stronger effect = lower value
[4] = S. cerevisiae deletion strains, locus YHR030C, strain SLT2, stronger effect = lower value

Measured: normalized growth

O=[N+]([O-])c1ccc(O[C@@H]2O[C@H](CO)[C@@H](O)[C@H](O)[C@H]2F)c([N+](=O)[O-])c1
inactive: S. cerevisiae deletion strains, locus YAL040C, strain CLN3, stronger effect = lower value 0.994 | S. cerevisiae deletion strains, locus YCL061C, strain MRC1 (second series), stronger effect = lower value 0.991 | [1] 0.991 | S. cerevisiae deletion strains, locus YDR363W, strain ESC2, stronger effect = lower value 1.03 | S. cerevisiae deletion strains, locus YER002W, strain NOP16, stronger effect = lower value 0.969 | [2] 1.01 | S. cerevisiae deletion strains, locus YNL175C, strain NOP13, stronger effect = lower value 0.986 | S. cerevisiae deletion strains, locus YNL197C, strain WHI3, stronger effect = lower value 0.995 | S. cerevisiae deletion strains, locus YNL224C, strain SQS1, stronger effect = lower value 0.984 | S. cerevisiae deletion strains, locus YOR083W, strain WHI5 (second series), stronger effect = lower value 1.02

O=[N+]([O-])c1ccc(ON=C2CCCCC2)c([N+](=O)[O-])c1
inactive: S. cerevisiae deletion strains, locus YAR019C, strain CDC15, stronger effect = lower value 0.982 | S. cerevisiae deletion strains, locus YBL105C, strain PKC1, stronger effect = lower value 0.998 | S. cerevisiae deletion strains, locus YBR135W, strain CKS1, stronger effect = lower value 0.997 | S. cerevisiae deletion strains, locus YBR136W, strain MEC1, stronger effect = lower value 0.996 | S. cerevisiae deletion strains, locus YBR160W, strain CDC28, stronger effect = lower value 0.997 | S. cerevisiae deletion strains, locus YDL017W, strain CDC7, stronger effect = lower value 0.995 | S. cerevisiae deletion strains, locus YDL028C, strain MPS1, stronger effect = lower value 0.988 | S. cerevisiae deletion strains, locus YDL108W, strain KIN28, stronger effect = lower value 1 | S. cerevisiae deletion strains, locus YDL132W, strain cdc53, stronger effect = lower value 0.981 | S. cerevisiae deletion strains, locus YDL214C, strain PRR2, stronger effect = lower value 0.875 | S. cerevisiae deletion strains, locus YDR054C, strain cdc34, stronger effect = lower value 0.981 | S. cerevisiae deletion strains, locus YDR226W, strain ADK1, stronger effect = lower value 0.987 | S. cerevisiae deletion strains, locus YDR477W, strain SNF1, stronger effect = lower value 0.827 | S. cerevisiae deletion strains, locus YER123W, strain YCK3, stronger effect = lower value 0.722 | S. cerevisiae deletion strains, locus YER133W, strain GLC7, stronger effect = lower value 0.786 | S. cerevisiae deletion strains, locus YFL009W, strain cdc4, stronger effect = lower value 0.975 | S. cerevisiae deletion strains, locus YFL029C, strain CAK1, stronger effect = lower value 0.987 | S. cerevisiae deletion strains, locus YFR003C, strain YPI1, stronger effect = lower value 0.999 | S. cerevisiae deletion strains, locus YFR019W, strain FAB1, stronger effect = lower value 0.887 | S. cerevisiae deletion strains, locus YFR028C, strain CDC14, stronger effect = lower value 0.983 | S. cerevisiae deletion strains, locus YGR040W, strain KSS1, stronger effect = lower value 0.84 | S. cerevisiae deletion strains, locus YGR052W, strain FMP48, stronger effect = lower value 0.877 | S. cerevisiae deletion strains, locus YGR092W, strain DBF2, stronger effect = lower value 0.602 | S. cerevisiae deletion strains, locus YHR079C, strain IRE1, stronger effect = lower value 0.721 | S. cerevisiae deletion strains, locus YHR082C, strain KSP1, stronger effect = lower value 0.966 | S. cerevisiae deletion strains, locus YIL147C, strain SLN1, stronger effect = lower value 0.984 | S. cerevisiae deletion strains, locus YJL095W, strain BCK1, stronger effect = lower value 0.568 | S. cerevisiae deletion strains, locus YJL128C, strain PBS2, stronger effect = lower value 0.995 | S. cerevisiae deletion strains, locus YJL157C, strain FAR1, stronger effect = lower value 0.84 | S. cerevisiae deletion strains, locus YJR016C, strain ILV3, stronger effect = lower value 0.981 | S. cerevisiae deletion strains, locus YJR066W, strain TOR1, stronger effect = lower value 0.801 | S. cerevisiae deletion strains, locus YKL067W, strain YNK1, stronger effect = lower value 0.853 | S. cerevisiae deletion strains, locus YKL101W, strain HSL1, stronger effect = lower value 0.879 | S. cerevisiae deletion strains, locus YKL193C, strain SDS22, stronger effect = lower value 0.988 | S. cerevisiae deletion strains, locus YKL203C, strain TOR2, stronger effect = lower value 0.797 | S. cerevisiae deletion strains, locus YLR133W, strain CKI1, stronger effect = lower value 0.88 | S. cerevisiae deletion strains, locus YLR403W, strain SFP1, stronger effect = lower value 0.798 | S. cerevisiae deletion strains, locus YML070W, strain DAK1, stronger effect = lower value 0.852 | S. cerevisiae deletion strains, locus YMR001C, strain CDC5, stronger effect = lower value 0.989 | S. cerevisiae deletion strains, locus YMR205C, strain PFK2 (second series), stronger effect = lower value 0.865 | S. cerevisiae deletion strains, locus YMR277W, strain FCP1, stronger effect = lower value 0.989 | S. cerevisiae deletion strains, locus YNL006W, strain LST8, stronger effect = lower value 0.991 | S. cerevisiae deletion strains, locus YNL020C, strain ARK1, stronger effect = lower value 0.881 | S. cerevisiae deletion strains, locus YNL161W, strain CBK1, stronger effect = lower value 0.984 | S. cerevisiae deletion strains, locus YNL183C, strain NPR1, stronger effect = lower value 0.795 | S. cerevisiae deletion strains, locus YNL207W, strain RIO2, stronger effect = lower value 0.969 | S. cerevisiae deletion strains, locus YNL222W, strain SSU72, stronger effect = lower value 1 | S. cerevisiae deletion strains, locus YNL307C, strain MCK1 (second series), stronger effect = lower value 0.699 | S. cerevisiae deletion strains, locus YOL078W, strain AVO1, stronger effect = lower value 0.993 | S. cerevisiae deletion strains, locus YOL136C, strain PFK27, stronger effect = lower value 0.878 | S. cerevisiae deletion strains, locus YOR061W, strain CKA2, stronger effect = lower value 0.865 | S. cerevisiae deletion strains, locus YOR119C, strain RIO1, stronger effect = lower value 0.839 | S. cerevisiae deletion strains, locus YOR231W, strain MKK1, stronger effect = lower value 0.776 | S. cerevisiae deletion strains, locus YOR329C, strain SCD5, stronger effect = lower value 0.994 | S. cerevisiae deletion strains, locus YPL031C, strain PHO85, stronger effect = lower value 0.808 | S. cerevisiae deletion strains, locus YPL153C, strain RAD53, stronger effect = lower value 0.774 | S. cerevisiae deletion strains, locus YPL204W, strain HRR25, stronger effect = lower value 0.74 | S. cerevisiae deletion strains, locus YPL209C, strain IPL1, stronger effect = lower value 0.983 | S. cerevisiae deletion strains, locus YPR025C, strain CCL1, stronger effect = lower value 1 | S. cerevisiae deletion strains, locus YPR106W, strain ISR1, stronger effect = lower value 0.976 | S. cerevisiae deletion strains, locus YPR111W, strain DBF20, stronger effect = lower value 0.974 | S. cerevisiae deletion strains, strain NNK1, stronger effect = lower value 0.975 | S. cerevisiae deletion strains, strain TSCII, stronger effect = lower value 0.968
active: [3] 0.876 | S. cerevisiae deletion strains, locus YDR052C, strain DBF4, stronger effect = lower value 0.904 | [4] 0.608 | S. cerevisiae deletion strains, locus YHR205W, strain SCH9, stronger effect = lower value 0.448 | S. cerevisiae deletion strains, locus YJR066W, strain TOR1 (second series), stronger effect = lower value 0.429 | S. cerevisiae deletion strains, locus YKL048C, strain ELM1, stronger effect = lower value 0.783 | S. cerevisiae deletion strains, locus YLR113W, strain HOG1, stronger effect = lower value 0.749 | S. cerevisiae deletion strains, locus YPL256C, strain CLN2, stronger effect = lower value 0.765

O=[N+]([O-])c1ccc(OCCO)c([N+](=O)[O-])c1
inactive: S. cerevisiae deletion strains, locus YAL013W, strain DEP1, stronger effect = lower value 1 | S. cerevisiae deletion strains, locus YBR229C, strain ROT2, stronger effect = lower value 0.978 | S. cerevisiae deletion strains, locus YCL061C, strain MRC1, stronger effect = lower value 1.04 | [3] 1.01 | [1] 0.981 | S. cerevisiae deletion strains, locus YEL061C, strain CIN8, stronger effect = lower value 0.954 | [2] 1.02 | [4] 1.23 | S. cerevisiae deletion strains, locus YHR087W, strain rtc3, stronger effect = lower value 0.991 | S. cerevisiae deletion strains, locus YJL187C, strain SWE1, stronger effect = lower value 0.991 | S. cerevisiae deletion strains, locus YJR043C, strain POL32, stronger effect = lower value 1.01 | S. cerevisiae deletion strains, locus YJR075W, strain HOC1, stronger effect = lower value 1.03 | S. cerevisiae deletion strains, locus YKL190W, strain CNB1, stronger effect = lower value 1 | S. cerevisiae deletion strains, locus YLR039C, strain RIC1, stronger effect = lower value 1.18 | S. cerevisiae deletion strains, locus YLR058C, strain SHM2 (second series), stronger effect = lower value 0.998 | S. cerevisiae deletion strains, locus YLR085C, strain ARP6, stronger effect = lower value 1 | S. cerevisiae deletion strains, locus YLR262C, strain YPT6, stronger effect = lower value 1.14 | S. cerevisiae deletion strains, locus YML094W, strain GIM5, stronger effect = lower value 1 | S. cerevisiae deletion strains, locus YMR219W, strain ESC1, stronger effect = lower value 0.993 | S. cerevisiae deletion strains, locus YMR263W, strain SAP30, stronger effect = lower value 1.01 | S. cerevisiae deletion strains, locus YNL153C, strain GIM3, stronger effect = lower value 1.01 | S. cerevisiae deletion strains, locus YNL298W, strain CLA4 (second series), stronger effect = lower value 0.987 | S. cerevisiae deletion strains, locus YNL322C, strain KRE1, stronger effect = lower value 0.982 | S. cerevisiae deletion strains, locus YNR030W, strain Alg12, stronger effect = lower value 0.997 | S. cerevisiae deletion strains, locus YOL006C, strain TOP1, stronger effect = lower value 1.01 | S. cerevisiae deletion strains, locus YPL055C, strain LGE1, stronger effect = lower value 0.989 | S. cerevisiae deletion strains, locus YPL241C, strain CIN2, stronger effect = lower value 0.996 | S. cerevisiae deletion strains, locus YPR135W, strain CTF4, stronger effect = lower value 1.11 | S. cerevisiae strains, strain wild type, stronger effect = lower value 0.986
